PubChem BioAssay (NCI)
About 83,000 compounds went through this panel and 20% of them were active in at least one assay; those are over-represented in the sample as a whole.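 Single-dose data. Exposure time 48 hours. Values below 10 considered active.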 The source made the active and inactive calls.

How the values were obtained:
Experiment in all cases: NCI-60 one-dose screen, 48 h (100 = growth as untreated, 0 = no growth, -100 = all killed)
Settings in all cases: 10 µM unless noted
DU-145 prostate = test system: DU-145 prostate
K-562 leukemia = test system: K-562 leukemia
MALME-3M melanoma = test system: MALME-3M melanoma
MDA-MB-231 breast = test system: MDA-MB-231 breast
RXF 393 renal = test system: RXF 393 renal
SF-268 CNS = test system: SF-268 CNS
SF-295 CNS = test system: SF-295 CNS
SF-539 CNS = test system: SF-539 CNS
UACC-257 melanoma = test system: UACC-257 melanoma
M14 melanoma = test system: M14 melanoma

Measured: growth

CN1CCN(c2ccc(NC(=O)c3cncnc3Nc3ccc4c(ccn4Cc4cccc(F)c4)c3)cc2)CC1
active: K-562 leukemia 2.74% | MALME-3M melanoma -82.6% | M14 melanoma -59.3%
inactive: DU-145 prostate 54% | MDA-MB-231 breast 11.9% | RXF 393 renal 31% | SF-268 CNS 71% | SF-295 CNS 80.8% | SF-539 CNS 45% | UACC-257 melanoma 65.4%

CN1CCN(C(=O)c2cc(-c3ccc4ncnc(N5CCc6cc(F)c(Cl)cc65)c4c3)cnc2N)CC1
inactive: K-562 leukemia 11.1% | MDA-MB-231 breast 10.5%
active: DU-145 prostate 8.87% | MALME-3M melanoma -38.6% | RXF 393 renal -48.9% | SF-268 CNS 0.525% | SF-295 CNS 0.0297% | SF-539 CNS -24.3% | UACC-257 melanoma 6% | M14 melanoma 1.59%

O=C1C(Cl)=C(NCCN2CCOCC2)C(=O)c2ncccc21
active: DU-145 prostate -88.5% | K-562 leukemia -33.5% | MALME-3M melanoma -79.3% | RXF 393 renal -27.5% | SF-295 CNS -40.5% | SF-539 CNS -85.8% | UACC-257 melanoma -92.8% | M14 melanoma -85.9%
inactive: MDA-MB-231 breast 18.6% | SF-268 CNS 11%

O=C(Nc1nc(C(=O)N2CCN(C(c3ccccc3)c3ccccc3)CC2)cs1)c1ccc(NC2CCCCC2)c([N+](=O)[O-])c1
inactive: DU-145 prostate 98.9% | K-562 leukemia 83.9% | MALME-3M melanoma 89.4% | MDA-MB-231 breast 70.5% | RXF 393 renal 85% | SF-268 CNS 86.3% | SF-295 CNS 69.9% | SF-539 CNS 93.3% | UACC-257 melanoma 89.4% | M14 melanoma 77.8%

O=C(O)CCCc1cnc2c3sccc3nc(SCc3c(Cl)cccc3Cl)n12
inactive: DU-145 prostate 59.3% | K-562 leukemia 20.7% | MALME-3M melanoma 59.2% | MDA-MB-231 breast 69.6% | RXF 393 renal 54.6% | SF-268 CNS 50.3% | SF-295 CNS 27.2% | SF-539 CNS 41% | UACC-257 melanoma 53% | M14 melanoma 33%

COc1cc(/C=C/c2cc(/C=C/c3ccc(O)c(OC)c3)n(C(=O)Nc3ccc(F)cc3)n2)ccc1O
active: DU-145 prostate 6.78% | K-562 leukemia 0.22% | MALME-3M melanoma 9.15% | RXF 393 renal -43.8% | SF-295 CNS -21.6% | SF-539 CNS 3.68% | M14 melanoma 2.69%
inactive: MDA-MB-231 breast 33.6% | SF-268 CNS 20.1% | UACC-257 melanoma 13.7%

Cc1ccc(/C=C(\C#N)C(=O)Nc2ncc(Cc3cc(Cl)ccc3Cl)s2)o1
active: SF-295 CNS 5.34%
inactive: DU-145 prostate 60% | K-562 leukemia 24.6% | MALME-3M melanoma 54.3% | MDA-MB-231 breast 76.4% | RXF 393 renal 38.3% | SF-268 CNS 44.2% | SF-539 CNS 16.9% | UACC-257 melanoma 35.3% | M14 melanoma 69.4%

O=C(CCCCNC(=O)c1cc(=O)c(O)co1)Nc1ccccc1
inactive: DU-145 prostate 104% | K-562 leukemia 13.3% | MALME-3M melanoma 43% | MDA-MB-231 breast 99% | RXF 393 renal 55.5% | SF-268 CNS 91% | SF-295 CNS 102% | SF-539 CNS 92.5% | UACC-257 melanoma 88.7% | M14 melanoma 81.5%

O=C1OCC2=C1C(c1cccc(F)c1)c1cc3c(cc1N2CCO)OCO3 (stereo not given)
inactive: DU-145 prostate 30.5% | MALME-3M melanoma 52.7% | MDA-MB-231 breast 49.9% | RXF 393 renal 32.6% | SF-268 CNS 38.7% | UACC-257 melanoma 75.5% | M14 melanoma 12.6%
active: K-562 leukemia 9.79% | SF-295 CNS 1.9% | SF-539 CNS 2.82%

Cc1cccc(N2CCN(C(=S)c3ccc4c(c3)OCO4)CC2)c1
inactive: DU-145 prostate 11% | K-562 leukemia 14% | MALME-3M melanoma 21.8% | MDA-MB-231 breast 45.3% | SF-268 CNS 47.2% | UACC-257 melanoma 32.5%
active: RXF 393 renal -15.1% | SF-295 CNS 2.38% | SF-539 CNS -26.9% | M14 melanoma -4.87%

Cc1nn(-c2ccccc2)c(N2CCCCC2)c1/C=N/NC(=O)Cn1c(=O)sc2ccccc21
inactive: DU-145 prostate 95.8% | K-562 leukemia 43.4% | MALME-3M melanoma 101% | MDA-MB-231 breast 79% | RXF 393 renal 89.9% | SF-268 CNS 79.2% | SF-295 CNS 56.7% | SF-539 CNS 92.2% | UACC-257 melanoma 95.2% | M14 melanoma 72.2%

CCN(CC)S(=O)(=O)c1ccc(S(=O)(=O)N2CCC[C@@H](C(=O)N3CCN(C(=O)OC(C)(C)C)CC3)C2)cc1
inactive: DU-145 prostate 61.2% | K-562 leukemia 35% | MALME-3M melanoma 93.7% | MDA-MB-231 breast 77.7% | RXF 393 renal 74.4% | SF-268 CNS 73.1% | SF-295 CNS 55.8% | SF-539 CNS 77.7% | UACC-257 melanoma 49.9% | M14 melanoma 77.9%

COc1ccc(-c2nnc(SCC(=O)Nc3ccc(/C(C)=N\O)cc3)n2-c2ccccc2)cc1OC
inactive: DU-145 prostate 88.3% | K-562 leukemia 105% | MALME-3M melanoma 61.8% | MDA-MB-231 breast 47.9% | RXF 393 renal 32.3% | SF-268 CNS 30.6% | SF-295 CNS 39.1% | SF-539 CNS 43% | UACC-257 melanoma 91.8% | M14 melanoma 89.9%
